Measurements published in ChEMBL document CHEMBL3433997, “St. Jude Leishmania screening dataset” (2016).

How the values were obtained:
Assay type in all cases: functional
[1] = target: Solute carrier family 2, facilitated glucose transporter member 1 (Homo sapiens) (UniProt P11166); experiment: ST_JUDE_LEISH: Cytotoxicity at 2uM final concentration against transgenic Leishmania Mexicana promastigotes LmGLUT1 that are glucose transport deficient and complemented with the human glucose transporter GLUT1. Activity is measured by DNA content using SYBR green in vitro
[2] = target: Hexose transporter 1 (Plasmodium falciparum) (UniProt O97467); experiment: ST_JUDE_LEISH: Cytotoxicity at 2uM final concentration against transgenic Leishmania Mexicana promastigotes LmPfHT that are glucose transport deficient and complemented with the Plasmodium falciparum hexose transporter. Activity is measured by DNA content using SYBR green in vitro
[3] = target: Glucose transporter (Leishmania mexicana) (UniProt O61059); experiment: ST_JUDE_LEISH: Cytotoxicity at 2uM final concentration against transgenic Leishmania Mexicana promastigotes LmGT2 that are glucose transport deficient and complemented with the L. Mexicana glucose transporter 2. Activity is measured by DNA content using SYBR green in vitro

Chain of Solute carrier family 2, facilitated glucose transporter member 1 (Homo sapiens) (P11166 whole entry): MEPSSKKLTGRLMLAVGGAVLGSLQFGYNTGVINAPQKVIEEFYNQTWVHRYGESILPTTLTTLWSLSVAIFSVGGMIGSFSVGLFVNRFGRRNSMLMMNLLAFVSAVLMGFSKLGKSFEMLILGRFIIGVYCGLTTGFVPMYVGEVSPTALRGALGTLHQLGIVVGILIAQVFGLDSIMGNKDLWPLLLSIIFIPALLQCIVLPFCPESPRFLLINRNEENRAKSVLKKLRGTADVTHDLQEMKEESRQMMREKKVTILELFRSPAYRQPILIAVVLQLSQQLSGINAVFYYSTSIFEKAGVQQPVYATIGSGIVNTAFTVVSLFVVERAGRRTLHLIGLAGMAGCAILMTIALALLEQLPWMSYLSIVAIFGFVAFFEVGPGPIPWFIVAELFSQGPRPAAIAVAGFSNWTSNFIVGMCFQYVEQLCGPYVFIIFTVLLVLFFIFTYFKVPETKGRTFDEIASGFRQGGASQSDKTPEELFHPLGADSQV

SMILES: CC(C)Nc1cc(C(=O)N[C@@H](Cc2ccccc2)[C@H](O)CNC2CCOCC2)c(F)c(N2CCCCS2(=O)=O)c1
- inhibition [1]: 6.75%
- inhibition [2]: 5.16%
- inhibition [3]: 4.99%

SMILES: CC(=O)OC[C@H]1O[C@@H](C#Cc2ccccc2)[C@H](OC(C)=O)[C@@H](OC(C)=O)[C@@H]1OC(C)=O
- inhibition [1]: 1.22%
- inhibition [2]: 2.07%
- inhibition [3]: 0.66%

SMILES: Cc1ccccc1C1CCN(C2CCC(NC(=O)/C=C/c3cccc(Cl)c3F)CC2)CC1 (stereo unspecified)
- inhibition [1]: 3.45%
- inhibition [2]: 1.79%
- inhibition [3]: 1.85%

SMILES: O=C(C=Cc1ccc(Cl)c(Cl)c1)NCCCCCN1CCC(CCCNS(=O)(=O)c2ccc(F)cc2)CC1
- inhibition [1]: 1.12%
- inhibition [2]: -1.5%
- inhibition [3]: -0.43%

SMILES: N#Cc1ccc(CN2CCC(Oc3ccc(NC(=O)c4ccco4)cc3Cl)CC2)cc1
- inhibition [1]: 0.38%
- inhibition [2]: 1.94%
- inhibition [3]: 7.81%

SMILES: COc1ccc(Nc2cc(C)nc(Nc3ccc(NC(C)=O)cc3)n2)cc1
- inhibition [1]: 47%
- inhibition [2]: 67.4%
- inhibition [3]: 32.2%

SMILES: Nc1nc(N)c2c(ccc3nn(Cc4cccnc4)cc32)n1
- inhibition [1]: 5.81%
- inhibition [2]: 5.44%
- inhibition [3]: 4.81%

SMILES: COc1ccccc1N1CCN(CCCCNC(=O)c2ccc(NC(=O)c3cc4ccccc4o3)cc2)CC1
- inhibition [1]: 1.4%
- inhibition [2]: 1.36%
- inhibition [3]: 0.06%

SMILES: Cc1nc(-c2cccc(C(F)(F)F)c2)n2nc(Nc3ccc(OCCN4CCCC4)cc3)ncc12
- inhibition [1]: 76%
- inhibition [2]: 53.7%
- inhibition [3]: 9.22%

SMILES: Fc1ccc2cc(C=Cc3ccncc3)[nH]c2c1
- inhibition [1]: 2.24%
- inhibition [2]: 4.09%
- inhibition [3]: 0.56%

SMILES: CCN(CC)CCN(Cc1ccc(-c2ccc(C(F)(F)F)cc2)cc1)C(=O)Cn1c(CCc2ccc(F)c(F)c2F)nc(=O)c2ccc(F)cc21
- inhibition [1]: 3.42%
- inhibition [2]: 0.08%
- inhibition [3]: -0.03%

SMILES: O=[N+]([O-])c1cccc(-c2nc(-c3ccc(Br)cc3)[nH]c2-c2ccc(Br)cc2)c1
- inhibition [1]: 2.77%
- inhibition [2]: 4.88%
- inhibition [3]: 1.57%
